The values that follow come from paper PMC11006913.

Experiment in all cases: PBM; 200 nM protein, PBS
Settings in all cases: dsDNA, one strand shown

The target of test [1] is T1, VENTX (Homo sapiens, UniProt O95231 78-163, R121Q).
T1 sequence: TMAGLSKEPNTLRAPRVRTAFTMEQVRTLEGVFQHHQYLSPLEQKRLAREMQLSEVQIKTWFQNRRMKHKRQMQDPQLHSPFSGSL

Test [2] addresses T2, NKX2-6 (Homo sapiens, UniProt A6NCS4 118-204).
T2 sequence: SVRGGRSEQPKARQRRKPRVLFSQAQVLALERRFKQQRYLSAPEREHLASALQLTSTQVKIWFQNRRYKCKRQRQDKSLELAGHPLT

Test [3] has as its target HOXB9 (Homo sapiens, UniProt P17482 171-250, T197M).
Test [4] addresses HOXC9 (Homo sapiens, UniProt P31274 178-260, K195R).
The target in test [5] is HOXA7 (Homo sapiens, UniProt P31268 116-202).
HOXA7 (Homo sapiens, UniProt P31268 116-202), sequence (P31268 116-202): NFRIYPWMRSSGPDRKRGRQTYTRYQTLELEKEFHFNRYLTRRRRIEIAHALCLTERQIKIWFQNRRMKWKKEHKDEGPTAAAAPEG
The target of test [6] is HOXC10 (Homo sapiens, UniProt Q9NYD6 254-340).
HOXC10 (Homo sapiens, UniProt Q9NYD6 254-340), sequence (Q9NYD6 254-340): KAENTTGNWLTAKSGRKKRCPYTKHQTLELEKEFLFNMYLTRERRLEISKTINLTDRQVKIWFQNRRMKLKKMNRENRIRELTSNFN
Test [7] addresses ALX4 (Homo sapiens, UniProt Q9H161 200-286).
The target of test [8] is T3, PAX4 (Homo sapiens, UniProt O43316 9-242, R200K).
T3 sequence: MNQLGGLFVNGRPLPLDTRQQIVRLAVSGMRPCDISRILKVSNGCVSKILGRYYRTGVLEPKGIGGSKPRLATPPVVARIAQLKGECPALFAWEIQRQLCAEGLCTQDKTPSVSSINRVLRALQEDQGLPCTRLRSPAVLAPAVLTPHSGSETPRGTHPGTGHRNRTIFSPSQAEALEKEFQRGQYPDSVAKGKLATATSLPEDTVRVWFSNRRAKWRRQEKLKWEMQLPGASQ

Test [9] concerns the target PRRX1 (Homo sapiens, UniProt P54821 80-166, F113S).
Test [10] deals with T4, PAX4 (Homo sapiens, UniProt O43316 9-242).
T4 sequence: T3 sequence with K192R

Test [11] addresses HOXB6 (Homo sapiens, UniProt P17509 132-218, K202E).
The target of test [12] is ALX4 (Homo sapiens, UniProt Q9H161 200-286, Q225E).
ALX4 (Homo sapiens, UniProt Q9H161 200-286, Q225E), sequence (Q9H161 200-286 Q225E): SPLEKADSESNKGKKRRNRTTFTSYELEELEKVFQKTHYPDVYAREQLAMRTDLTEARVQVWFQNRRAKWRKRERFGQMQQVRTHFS
The target in test [13] is HOXA4 (Homo sapiens, UniProt Q00056 201-287, R217L).
HOXA4 (Homo sapiens, UniProt Q00056 201-287, R217L), sequence (Q00056 201-287 R217L): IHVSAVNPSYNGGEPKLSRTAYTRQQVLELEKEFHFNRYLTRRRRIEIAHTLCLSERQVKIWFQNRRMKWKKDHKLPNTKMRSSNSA
In test [14] the target is HOXB4 (Homo sapiens, UniProt P17483 148-234, V174I).
HOXB4, sequence (P17483 148-234 V174I): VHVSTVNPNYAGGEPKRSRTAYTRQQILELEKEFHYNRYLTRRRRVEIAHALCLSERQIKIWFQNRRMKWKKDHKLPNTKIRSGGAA
Test [15] concerns the target ALX1 (Homo sapiens, UniProt Q15699 118-204, L144V).
Test [16] has as its target ALX3 (Homo sapiens, UniProt O95076 139-225, N203Q).
The target in test [17] is HOXD13 (Homo sapiens, UniProt P35453 263-343, T313R).
HOXD13 (Homo sapiens, UniProt P35453 263-343, T313R), sequence (P35453 263-343 T313R): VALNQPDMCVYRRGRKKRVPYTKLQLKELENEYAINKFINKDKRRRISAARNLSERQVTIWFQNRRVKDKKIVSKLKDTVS
The target of test [18] is T5, PAX4 (Homo sapiens, UniProt O43316 9-242, R200Q).
T5 sequence: T3 sequence with K192Q

In test [19] the target is SHOX (Homo sapiens, UniProt O15266 103-189, R173C).
SHOX, sequence (O15266 103-189 R173C): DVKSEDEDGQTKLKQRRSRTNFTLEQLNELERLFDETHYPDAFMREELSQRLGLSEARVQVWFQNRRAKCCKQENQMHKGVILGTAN
Test [20] deals with HOXC9 (Homo sapiens, UniProt P31274 178-260, R193K).
HOXC9 (Homo sapiens, UniProt P31274 178-260, R193K), sequence (P31274 178-260 R193K): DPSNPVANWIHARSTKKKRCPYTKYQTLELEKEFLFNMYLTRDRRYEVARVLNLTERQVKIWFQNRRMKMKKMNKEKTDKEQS
For test [21], the target named is ALX1 (Homo sapiens, UniProt Q15699 118-204, L144R).
ALX1 (Homo sapiens, UniProt Q15699 118-204, L144R), sequence (Q15699 118-204 L144R): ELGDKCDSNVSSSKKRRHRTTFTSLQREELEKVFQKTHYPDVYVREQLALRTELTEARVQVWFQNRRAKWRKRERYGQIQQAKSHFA
The target in test [22] is T6, PAX4 (Homo sapiens, UniProt O43316 9-242, F177V).
T6 sequence: T3 sequence with F169V, K192R

For test [23], the target named is HOXC10 (Homo sapiens, UniProt Q9NYD6 254-340, K271E).
HOXC10 (Homo sapiens, UniProt Q9NYD6 254-340, K271E), sequence (Q9NYD6 254-340 K271E): as the sequence (Q9NYD6 254-340) above, with K18E counted along it
For test [24], the target named is ALX3 (Homo sapiens, UniProt O95076 139-225).
ALX3 (Homo sapiens, UniProt O95076 139-225), sequence (O95076 139-225): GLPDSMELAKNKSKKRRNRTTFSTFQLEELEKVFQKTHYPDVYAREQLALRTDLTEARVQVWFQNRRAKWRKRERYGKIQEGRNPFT
For test [25], the target named is T7, PAX4 (Homo sapiens, UniProt O43316 9-242, F177Y).
T7 sequence: T3 sequence with F169Y, K192R

Test [26] addresses HESX1 (Homo sapiens, UniProt Q9UBX0 95-180, R109Q).
Test [27] concerns the target ALX3 (Homo sapiens, UniProt O95076 139-225, L168Q).
For test [28], the target named is HESX1 (Homo sapiens, UniProt Q9UBX0 95-180, P111T).
HESX1 (Homo sapiens, UniProt Q9UBX0 95-180, P111T), sequence (Q9UBX0 95-180 P111T): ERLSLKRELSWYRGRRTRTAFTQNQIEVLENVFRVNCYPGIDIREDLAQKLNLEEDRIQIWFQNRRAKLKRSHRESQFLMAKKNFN
The target of test [29] is HOXB9 (Homo sapiens, UniProt P17482 171-250, R186Q).
HOXB9 (Homo sapiens, UniProt P17482 171-250, R186Q), sequence (P17482 171-250 R186Q): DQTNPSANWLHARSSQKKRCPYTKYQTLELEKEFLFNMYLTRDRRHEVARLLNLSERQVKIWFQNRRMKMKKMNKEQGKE
Test [30] addresses HOXC9 (Homo sapiens, UniProt P31274 178-260, R222W).
The target of test [31] is ALX3 (Homo sapiens, UniProt O95076 139-225, L168V).
ALX3 (Homo sapiens, UniProt O95076 139-225, L168V), sequence (O95076 139-225 L168V): as the sequence (O95076 139-225) above, with L30V counted along it
For test [32], the target named is HESX1 (Homo sapiens, UniProt Q9UBX0 95-180, F115L).
HESX1 (Homo sapiens, UniProt Q9UBX0 95-180, F115L), sequence (Q9UBX0 95-180 F115L): as the sequence (Q9UBX0 95-180 P111T) above, with T17P, F21L counted along it
Test [33] has as its target VAX1 (Homo sapiens, UniProt Q5SQQ9 86-172, T142I).
Test [34] has as its target T8, PAX4 (Homo sapiens, UniProt O43316 9-242, R227W).
T8 sequence: T3 sequence with K192R, R219W

The target of test [35] is HOXA7 (Homo sapiens, UniProt P31268 116-202, W177C).
HOXA7 (Homo sapiens, UniProt P31268 116-202, W177C), sequence (P31268 116-202 W177C): as the sequence (P31268 116-202) above, with W62C counted along it
The target of test [36] is HOXA4 (Homo sapiens, UniProt Q00056 201-287, W262F).
HOXA4 (Homo sapiens, UniProt Q00056 201-287, W262F), sequence (Q00056 201-287 W262F): as the sequence (Q00056 201-287 R217L) above, with L17R, W62F counted along it
Test [37] addresses ALX3 (Homo sapiens, UniProt O95076 139-225, N203S).
In test [38] the target is PRRX1 (Homo sapiens, UniProt P54821 80-166).
PRRX1 (Homo sapiens, UniProt P54821 80-166), sequence (P54821 80-166): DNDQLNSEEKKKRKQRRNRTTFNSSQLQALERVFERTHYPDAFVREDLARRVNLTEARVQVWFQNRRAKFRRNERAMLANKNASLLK
Test [39] deals with HOXB6 (Homo sapiens, UniProt P17509 132-218).
HOXB6 (Homo sapiens, UniProt P17509 132-218), sequence (P17509 132-218): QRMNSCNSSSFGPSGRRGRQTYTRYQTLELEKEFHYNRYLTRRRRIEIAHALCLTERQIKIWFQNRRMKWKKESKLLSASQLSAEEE
The target of test [40] is T9, VENTX (Homo sapiens, UniProt O95231 78-163, Y115F).
T9 sequence: T1 sequence with Y38F, Q44R

The target of test [41] is CRX (Homo sapiens, UniProt O43186 26-111, R41L).
CRX, sequence (O43186 26-111 R41L): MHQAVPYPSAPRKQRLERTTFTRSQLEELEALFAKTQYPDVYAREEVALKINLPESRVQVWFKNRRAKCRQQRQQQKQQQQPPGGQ
In test [42] the target is HOXB9 (Homo sapiens, UniProt P17482 171-250).
HOXB9 (Homo sapiens, UniProt P17482 171-250), sequence (P17482 171-250): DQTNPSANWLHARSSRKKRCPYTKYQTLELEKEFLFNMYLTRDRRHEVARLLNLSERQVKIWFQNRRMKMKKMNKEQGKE
Test [43] concerns the target HOXC9 (Homo sapiens, UniProt P31274 178-260).
The target of test [44] is HOXD13 (Homo sapiens, UniProt P35453 263-343).
HOXD13 (Homo sapiens, UniProt P35453 263-343), sequence (P35453 263-343): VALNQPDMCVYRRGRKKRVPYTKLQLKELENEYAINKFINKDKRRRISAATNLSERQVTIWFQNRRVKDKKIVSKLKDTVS
The target in test [45] is HOXD13 (Homo sapiens, UniProt P35453 263-343, T313A).
HOXD13 (Homo sapiens, UniProt P35453 263-343, T313A), sequence (P35453 263-343 T313A): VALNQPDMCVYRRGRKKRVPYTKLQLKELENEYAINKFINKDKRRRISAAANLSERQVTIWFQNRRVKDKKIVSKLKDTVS

Where a chain is given by its changes, count along the chain named.

HOXC9 (Homo sapiens, UniProt P31274 178-260, R222W), sequence (P31274 178-260 R222W): as the sequence (P31274 178-260 R193K) above, with K16R, R45W counted along it
HOXC9 (Homo sapiens, UniProt P31274 178-260, K195R), sequence (P31274 178-260 K195R): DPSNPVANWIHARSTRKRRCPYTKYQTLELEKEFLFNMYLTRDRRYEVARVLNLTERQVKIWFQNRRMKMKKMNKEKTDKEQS
HOXB9 (Homo sapiens, UniProt P17482 171-250, T197M), sequence (P17482 171-250 T197M): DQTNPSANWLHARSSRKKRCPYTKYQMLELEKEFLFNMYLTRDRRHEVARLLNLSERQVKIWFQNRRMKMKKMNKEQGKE
HESX1 (Homo sapiens, UniProt Q9UBX0 95-180, R109Q), sequence (Q9UBX0 95-180 R109Q): as the sequence (Q9UBX0 95-180 P111T) above, with R15Q, T17P counted along it
HOXC9 (Homo sapiens, UniProt P31274 178-260), sequence (P31274 178-260): as the sequence (P31274 178-260 R193K) above, with K16R counted along it
ALX4 (Homo sapiens, UniProt Q9H161 200-286), sequence (Q9H161 200-286): as the sequence (Q9H161 200-286 Q225E) above, with E26Q counted along it
PRRX1 (Homo sapiens, UniProt P54821 80-166, F113S), sequence (P54821 80-166 F113S): as the sequence (P54821 80-166) above, with F34S counted along it
ALX3 (Homo sapiens, UniProt O95076 139-225, N203S), sequence (O95076 139-225 N203S): as the sequence (O95076 139-225) above, with N65S counted along it
VAX1, sequence (Q5SQQ9 86-172 T142I): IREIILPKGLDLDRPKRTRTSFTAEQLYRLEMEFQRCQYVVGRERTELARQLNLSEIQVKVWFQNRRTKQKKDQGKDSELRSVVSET
ALX1 (Homo sapiens, UniProt Q15699 118-204, L144V), sequence (Q15699 118-204 L144V): as the sequence (Q15699 118-204 L144R) above, with R27V counted along it
ALX3 (Homo sapiens, UniProt O95076 139-225, N203Q), sequence (O95076 139-225 N203Q): as the sequence (O95076 139-225) above, with N65Q counted along it
HOXB6 (Homo sapiens, UniProt P17509 132-218, K202E), sequence (P17509 132-218 K202E): as the sequence (P17509 132-218) above, with K71E counted along it
ALX3 (Homo sapiens, UniProt O95076 139-225, L168Q), sequence (O95076 139-225 L168Q): as the sequence (O95076 139-225) above, with L30Q counted along it

Regarding ACGATTAT, the binding signal in test [1] was 10.5 upbm affinity estimate (log intensity, higher = more binding, comparable within an allelic series); in test [2], 10.7 upbm affinity estimate (log intensity, higher = more binding, comparable within an allelic series).

Turning to ATTAATAA, the binding signal in test [3] is 10.1 upbm affinity estimate (log intensity, higher = more binding, comparable within an allelic series); in test [4] it was 12.6 upbm affinity estimate (log intensity, higher = more binding, comparable within an allelic series); in [5], 11.2 upbm affinity estimate (log intensity, higher = more binding, comparable within an allelic series); in test [6], 12.2 upbm affinity estimate (log intensity, higher = more binding, comparable within an allelic series); in [7], 13.5 upbm affinity estimate (log intensity, higher = more binding, comparable within an allelic series); in [8], 11.7 upbm affinity estimate (log intensity, higher = more binding, comparable within an allelic series). In addition, the binding signal in test [9] was 11.2 upbm affinity estimate (log intensity, higher = more binding, comparable within an allelic series); in test [10] it was 12.1 upbm affinity estimate (log intensity, higher = more binding, comparable within an allelic series); in test [11] it was 10.1 upbm affinity estimate (log intensity, higher = more binding, comparable within an allelic series); in test [12], 12.8 upbm affinity estimate (log intensity, higher = more binding, comparable within an allelic series); in [13], 12 upbm affinity estimate (log intensity, higher = more binding, comparable within an allelic series); in test [14] it was 13.6 upbm affinity estimate (log intensity, higher = more binding, comparable within an allelic series). Further, the binding signal is 11.4 upbm affinity estimate (log intensity, higher = more binding, comparable within an allelic series) in [15]; 8.66 upbm affinity estimate (log intensity, higher = more binding, comparable within an allelic series) in [16]; 10.8 upbm affinity estimate (log intensity, higher = more binding, comparable within an allelic series) in test [17]; 11.9 upbm affinity estimate (log intensity, higher = more binding, comparable within an allelic series) in test [18]; 9.26 upbm affinity estimate (log intensity, higher = more binding, comparable within an allelic series) in test [19]; 12.5 upbm affinity estimate (log intensity, higher = more binding, comparable within an allelic series) in test [20]. Moreover, the binding signal was 11.2 upbm affinity estimate (log intensity, higher = more binding, comparable within an allelic series) in test [21]; 10.7 upbm affinity estimate (log intensity, higher = more binding, comparable within an allelic series) in test [22]; 11.8 upbm affinity estimate (log intensity, higher = more binding, comparable within an allelic series) in test [23]; 12.2 upbm affinity estimate (log intensity, higher = more binding, comparable within an allelic series) in test [24]; 11 upbm affinity estimate (log intensity, higher = more binding, comparable within an allelic series) in [25]; 8.97 upbm affinity estimate (log intensity, higher = more binding, comparable within an allelic series) in test [26]. Further, the binding signal is 10.2 upbm affinity estimate (log intensity, higher = more binding, comparable within an allelic series) in test [27]; 10.2 upbm affinity estimate (log intensity, higher = more binding, comparable within an allelic series) in test [28]; 11.4 upbm affinity estimate (log intensity, higher = more binding, comparable within an allelic series) in [29]; 11.2 upbm affinity estimate (log intensity, higher = more binding, comparable within an allelic series) in test [30]; 9.99 upbm affinity estimate (log intensity, higher = more binding, comparable within an allelic series) in [31]; 8.16 upbm affinity estimate (log intensity, higher = more binding, comparable within an allelic series) in [32]. Moreover, the binding signal in test [33] is 12.3 upbm affinity estimate (log intensity, higher = more binding, comparable within an allelic series); in test [34], 11 upbm affinity estimate (log intensity, higher = more binding, comparable within an allelic series); in test [35] it was 9.01 upbm affinity estimate (log intensity, higher = more binding, comparable within an allelic series); in [36], 11.4 upbm affinity estimate (log intensity, higher = more binding, comparable within an allelic series); in [37] it was 8.71 upbm affinity estimate (log intensity, higher = more binding, comparable within an allelic series); in test [38], 13.2 upbm affinity estimate (log intensity, higher = more binding, comparable within an allelic series). In addition, the binding signal in test [39] is 11.7 upbm affinity estimate (log intensity, higher = more binding, comparable within an allelic series).

With CGCATTAA, the binding signal was 10.5 upbm affinity estimate (log intensity, higher = more binding, comparable within an allelic series) in test [1]; 11.7 upbm affinity estimate (log intensity, higher = more binding, comparable within an allelic series) in test [8]; 10.6 upbm affinity estimate (log intensity, higher = more binding, comparable within an allelic series) in [40]; 12.1 upbm affinity estimate (log intensity, higher = more binding, comparable within an allelic series) in [10]; 11.6 upbm affinity estimate (log intensity, higher = more binding, comparable within an allelic series) in test [18]; 10.4 upbm affinity estimate (log intensity, higher = more binding, comparable within an allelic series) in [22]. For the same sequence, the binding signal is 11 upbm affinity estimate (log intensity, higher = more binding, comparable within an allelic series) in [25]; 10.9 upbm affinity estimate (log intensity, higher = more binding, comparable within an allelic series) in [34]; 10.9 upbm affinity estimate (log intensity, higher = more binding, comparable within an allelic series) in [41].

CCCATAAA: the binding signal in test [3] is 9.63 upbm affinity estimate (log intensity, higher = more binding, comparable within an allelic series); in test [4] it was 12.8 upbm affinity estimate (log intensity, higher = more binding, comparable within an allelic series); in test [5], 10.4 upbm affinity estimate (log intensity, higher = more binding, comparable within an allelic series); in test [6], 12.5 upbm affinity estimate (log intensity, higher = more binding, comparable within an allelic series); in [42], 12.2 upbm affinity estimate (log intensity, higher = more binding, comparable within an allelic series); in test [43], 13 upbm affinity estimate (log intensity, higher = more binding, comparable within an allelic series). The binding signal in test [17] is 11 upbm affinity estimate (log intensity, higher = more binding, comparable within an allelic series); in test [20] it was 12.8 upbm affinity estimate (log intensity, higher = more binding, comparable within an allelic series); in [44], 12.3 upbm affinity estimate (log intensity, higher = more binding, comparable within an allelic series); in test [23], 11.9 upbm affinity estimate (log intensity, higher = more binding, comparable within an allelic series); in test [45], 12 upbm affinity estimate (log intensity, higher = more binding, comparable within an allelic series); in test [29] it was 12 upbm affinity estimate (log intensity, higher = more binding, comparable within an allelic series). Further, the binding signal was 11.2 upbm affinity estimate (log intensity, higher = more binding, comparable within an allelic series) in test [30] and 8.63 upbm affinity estimate (log intensity, higher = more binding, comparable within an allelic series) in test [35].
